One assay relates to Plasmodium falciparum. As to the kind of experiment: GSK_TCMDC: Inhibition of Plasmodium falciparum 3D7 in whole red blood cells, using parasite LDH activity as an index of growth. Test compounds present at 2uM. The format is functional.
As a reminder, the Inhibition is how much of the control response was suppressed. Consider `O=C(NC(=S)Nc1cc(C(F)(F)F)cc(C(F)(F)F)c1)c1ccc(Cl)cc1`, for which the Inhibition came to 96%.
Same read-out and setting: next, `O=C(Nc1ccc(-c2cncc(NCCCN3CCCC3)c2)cc1)c1ccccc1`: 94%.
The same measure, in the same setting: the figure for `CC(C)(CNC(=O)[C@H]1CCCCN1)c1nc(-c2ccc(Cl)c(O)c2)c(-c2ccncc2)[nH]1.Cl` is 98%.
Still for that read-out and setting: the figure for `CC(C)COc1ccc(Cl)cc1Cc1nc(-c2nc3ccc(CN4CCCC4)cc3[nH]2)co1.Cl` is 100%.
For the compound `O=C(/C=C/c1ccc(Cl)c(Cl)c1)NCCCCCN1CCC(NC(=O)Nc2cccc(Cl)c2Cl)CC1`, the Inhibition was found to be 100%.
On the same count and under the same terms, the figure for `CN1CCCc2cc(NC(=O)C=Cc3ccc(-c4ccc(F)cc4F)o3)ccc2C1.O=C(O)C(F)(F)F` is 90%.
The same measure, in the same setting: the figure for `Cc1cccc(Cn2c(Cc3ccccc3)nnc2Sc2ccc([N+](=O)[O-])c(C#N)c2)c1` is 91%; for `COc1ccc2c(=NN=Cc3ccc(OC)c4ccccc34)cc(C)[nH]c2c1` it is 100%.
`Cc1ccc(NC(=S)NC2CCN(CCCCCNC(=O)/C=C/c3ccc(Cl)c(Cl)c3)CC2)cc1Cl`: the Inhibition stood at 100%.
On the same count and under the same terms, the figure for `O=C(Cc1ccccc1)NC1CCN(c2ccnc3cc(Cl)ccc23)C1.O=C(O)C(F)(F)F` (stereo not given) is 100%; for `CN(CCCNCc1cccc2ccccc12)CCCNCc1cccc2ccccc12.Cl` it is 100%; for `Cn1cncc1C(=O)Nc1cccc(-c2cccc(-c3nc4cc(C(F)(F)F)ccc4[nH]3)c2)c1` it is 100%.
`COc1cccc(-c2ccc(NC(=O)C3CCCN(Cc4cccc(OC)c4O)C3)cc2)c1` (stereo not given): the Inhibition came to 98%.
Still for that read-out and setting: the figure for `N=C(N)NC(=O)Nc1cc(Cl)c(Br)c(Cl)c1` is 100%; for `CC(CN(C)C)C(=O)Nc1ccc(-c2cccc(-c3nc4cc(C(F)(F)F)ccc4[nH]3)c2)cc1` (stereo not given) it is 100%; for `COc1c(CNCCCCCCNCc2c(OC)c(OC)c3ccccc3c2OC)c(OC)c2ccccc2c1OC.CS(=O)(=O)O` it is 96%.
`COCCNCc1cccc(-c2ccc(CNC3CCN(Cc4ccccc4)CC3)cc2)c1.O=C(O)C(F)(F)F` had an Inhibition of 100%.
Take `COc1ccc(N2C(N)=NC(N)=NC2(C)C)cc1.Cl`: the Inhibition was 94%.
Still for that read-out and setting: next, `Cc1cc(NCCC(=O)NCCOc2ccccc2)nc(NCc2ccccc2C)n1.O=C(O)C(F)(F)F`: 92%; `Cc1ccc(-c2cc(C(=O)Nc3ccc(S(=O)(=O)N(C)Cc4ccccc4)cc3)[nH]n2)c(O)c1`: 99%; `CC(C)CNC(=O)c1cncc(-c2cccc(CNC3Cc4ccccc4C3)c2)c1.O=C(O)C(F)(F)F`: 100%.
Same read-out and setting: the figure for `Cc1[nH]c2ccccc2c1C=NNc1nc(=Nc2ccccc2)[nH]c(=Nc2ccccc2)[nH]1` is 87%; for `CN(C)CC(=O)Nc1ccc(Nc2nccc(NCC(O)c3ccccc3)n2)cc1` (stereo not given) it is 95%; for `CCNC(=O)N1CCc2ccc(Oc3nc(NCc4ccccc4OC)ncc3C)cc2CC1.O=C(O)C(F)(F)F` it is 83%.
The same measure, in the same setting: next, `Cc1cccc2nc(-c3cccc(-c4cccc(CNC(C)C)c4)c3)[nH]c12.O=C(O)C(F)(F)F`: 100%; `Cc1cc(N(C)C)nc(Nc2ccc(NC(=O)c3c(F)cccc3F)cc2)n1`: 94%.
For the compound `O=C(Nc1ccnc(N2CC3CC2CN3Cc2cccc(O)c2)c1)c1ccc(F)cc1.O=C(O)C(F)(F)F` (stereo not given), the Inhibition worked out at 92%.
On the same count and under the same terms, next, `Cl.O=C(C=Cc1ccc(F)cc1)NC1CCC(CCN2CCc3ccc(-c4cnccn4)cc3CC2)CC1` (stereo not given): 99%; `CN1CCC(NC(=O)c2cccc(Nc3cc(Nc4cccc(Br)c4)ncn3)c2)CC1`: 94%.
On the same count and under the same terms, the figure for `Cc1ccc(-c2nc3cc(C(=O)NC4CCN(Cc5ccccc5)CC4)ccc3[nH]2)cc1` is 100%.
Same read-out and setting: the figure for `Oc1c(Br)cc2oc3c(c2c1CNCc1ccccc1)CCCC3` is 99%; for `COc1ccc2c(=NN=Cc3ccccc3F)cc(C)[nH]c2c1` it is 90%; for `Cc1[nH]c(C)c(-c2ccc(CCc3cccc(C(F)(F)F)c3)nc2)c(=O)c1Cl` it is 99%.
In the case of `Cl.O=C(NC1CCC(CCN2Cc3cccc(F)c3C2)CC1)c1cccc(-c2cccnc2)c1` (stereo not given), the Inhibition was found to be 98%.
On the same count and under the same terms, next, `CCCCOP(=O)(COc1ccc(CCN(CC(O)COc2cccc3[nH]c4ccccc4c23)CC(O)COc2cccc3[nH]c4ccccc4c23)cc1)C1CCCCC1` (stereo not given): 89%; `Oc1cccc(CNCCCN(Cc2ccccc2)c2ccccc2)c1`: 99%; `Cc1cc2nc(-c3cc(-c4cccc(NS(C)(=O)=O)c4)cnc3N)[nH]c2cc1C`: 100%.
With `O=C(Nc1cccc(-c2ccc(-c3nc4cc(F)ccc4[nH]3)cc2)c1)Nc1ccc(F)c(F)c1F`, the Inhibition was 98%.
The same measure, in the same setting: next, `CSc1ccc(CN2CCC(NC(=O)c3ccc(-c4cccc(Cl)c4)s3)CC2)cc1.O=C(O)C(F)(F)F`: 86%; `O=c1cc(NCCC(CNCCc2ccccc2)NCc2cc(Br)cc(Br)c2)[nH]c2ccccc12` (stereo not given): 98%.

The test system of a further assay is Plasmodium falciparum. As to the kind of experiment: GSK_TCMDC: Inhibition of Plasmodium falciparum Dd2 in whole red blood cells, using parasite LDH activity as an index of growth. Test compounds present at 2uM. The class given is functional.
`O=C(NC(=S)Nc1cc(C(F)(F)F)cc(C(F)(F)F)c1)c1ccc(Cl)cc1`: the Inhibition came out at 99%.
In turn, `O=C(Nc1ccc(-c2cncc(NCCCN3CCCC3)c2)cc1)c1ccccc1` came in with an Inhibition of 49%.
The same measure, in the same setting: next, `CC(C)(CNC(=O)[C@H]1CCCCN1)c1nc(-c2ccc(Cl)c(O)c2)c(-c2ccncc2)[nH]1.Cl`: 98%; `CC(C)COc1ccc(Cl)cc1Cc1nc(-c2nc3ccc(CN4CCCC4)cc3[nH]2)co1.Cl`: 66%.
Still for that read-out and setting: the figure for `O=C(/C=C/c1ccc(Cl)c(Cl)c1)NCCCCCN1CCC(NC(=O)Nc2cccc(Cl)c2Cl)CC1` is 35%.
Still for that read-out and setting: the figure for `CN1CCCc2cc(NC(=O)C=Cc3ccc(-c4ccc(F)cc4F)o3)ccc2C1.O=C(O)C(F)(F)F` is 27%; for `Cc1cccc(Cn2c(Cc3ccccc3)nnc2Sc2ccc([N+](=O)[O-])c(C#N)c2)c1` it is 3%.
As for `COc1ccc2c(=NN=Cc3ccc(OC)c4ccccc34)cc(C)[nH]c2c1`, the Inhibition was found to be 99%.
Same read-out and setting: the figure for `Cc1ccc(NC(=S)NC2CCN(CCCCCNC(=O)/C=C/c3ccc(Cl)c(Cl)c3)CC2)cc1Cl` is 56%; for `O=C(Cc1ccccc1)NC1CCN(c2ccnc3cc(Cl)ccc23)C1.O=C(O)C(F)(F)F` (stereo not given) it is 78%.
Same read-out and setting: the figure for `CN(CCCNCc1cccc2ccccc12)CCCNCc1cccc2ccccc12.Cl` is 94%.
On the same count and under the same terms, the figure for `Cn1cncc1C(=O)Nc1cccc(-c2cccc(-c3nc4cc(C(F)(F)F)ccc4[nH]3)c2)c1` is 99%.
On to `COc1cccc(-c2ccc(NC(=O)C3CCCN(Cc4cccc(OC)c4O)C3)cc2)c1` (stereo not given), for which the Inhibition turned out to be 78%.
Same read-out and setting: the figure for `N=C(N)NC(=O)Nc1cc(Cl)c(Br)c(Cl)c1` is 100%; for `CC(CN(C)C)C(=O)Nc1ccc(-c2cccc(-c3nc4cc(C(F)(F)F)ccc4[nH]3)c2)cc1` (stereo not given) it is 85%; for `COc1c(CNCCCCCCNCc2c(OC)c(OC)c3ccccc3c2OC)c(OC)c2ccccc2c1OC.CS(=O)(=O)O` it is 98%.
As for `COCCNCc1cccc(-c2ccc(CNC3CCN(Cc4ccccc4)CC3)cc2)c1.O=C(O)C(F)(F)F`, the Inhibition came out at 97%.
`COc1ccc(N2C(N)=NC(N)=NC2(C)C)cc1.Cl` came in with an Inhibition of 29%.
`Cc1cc(NCCC(=O)NCCOc2ccccc2)nc(NCc2ccccc2C)n1.O=C(O)C(F)(F)F` gave an Inhibition of 29%.
Consider `Cc1ccc(-c2cc(C(=O)Nc3ccc(S(=O)(=O)N(C)Cc4ccccc4)cc3)[nH]n2)c(O)c1`, for which the Inhibition is 67%.
The same measure, in the same setting: next, `CC(C)CNC(=O)c1cncc(-c2cccc(CNC3Cc4ccccc4C3)c2)c1.O=C(O)C(F)(F)F`: 19%.
`Cc1[nH]c2ccccc2c1C=NNc1nc(=Nc2ccccc2)[nH]c(=Nc2ccccc2)[nH]1` yielded an Inhibition of 23%.
Still for that read-out and setting: next, `CN(C)CC(=O)Nc1ccc(Nc2nccc(NCC(O)c3ccccc3)n2)cc1` (stereo not given): 2%; `CCNC(=O)N1CCc2ccc(Oc3nc(NCc4ccccc4OC)ncc3C)cc2CC1.O=C(O)C(F)(F)F`: 76%; `Cc1cccc2nc(-c3cccc(-c4cccc(CNC(C)C)c4)c3)[nH]c12.O=C(O)C(F)(F)F`: 98%.
The same measure, in the same setting: the figure for `Cc1cc(N(C)C)nc(Nc2ccc(NC(=O)c3c(F)cccc3F)cc2)n1` is 45%; for `O=C(Nc1ccnc(N2CC3CC2CN3Cc2cccc(O)c2)c1)c1ccc(F)cc1.O=C(O)C(F)(F)F` (stereo not given) it is 0%.
Still for that read-out and setting: the figure for `Cl.O=C(C=Cc1ccc(F)cc1)NC1CCC(CCN2CCc3ccc(-c4cnccn4)cc3CC2)CC1` (stereo not given) is 65%.
For `CN1CCC(NC(=O)c2cccc(Nc3cc(Nc4cccc(Br)c4)ncn3)c2)CC1`, the Inhibition came to 6%.
On the same count and under the same terms, next, `Cc1ccc(-c2nc3cc(C(=O)NC4CCN(Cc5ccccc5)CC4)ccc3[nH]2)cc1`: 53%; `Oc1c(Br)cc2oc3c(c2c1CNCc1ccccc1)CCCC3`: 74%; `COc1ccc2c(=NN=Cc3ccccc3F)cc(C)[nH]c2c1`: 12%.
Consider `Cc1[nH]c(C)c(-c2ccc(CCc3cccc(C(F)(F)F)c3)nc2)c(=O)c1Cl`, for which the Inhibition was 97%.
For the compound `Cl.O=C(NC1CCC(CCN2Cc3cccc(F)c3C2)CC1)c1cccc(-c2cccnc2)c1` (stereo not given), the Inhibition is given as 82%.
Still for that read-out and setting: the figure for `CCCCOP(=O)(COc1ccc(CCN(CC(O)COc2cccc3[nH]c4ccccc4c23)CC(O)COc2cccc3[nH]c4ccccc4c23)cc1)C1CCCCC1` (stereo not given) is 92%.
`Oc1cccc(CNCCCN(Cc2ccccc2)c2ccccc2)c1` registered an Inhibition of 97%.
Take `Cc1cc2nc(-c3cc(-c4cccc(NS(C)(=O)=O)c4)cnc3N)[nH]c2cc1C`: the Inhibition was 32%.
Same read-out and setting: next, `O=C(Nc1cccc(-c2ccc(-c3nc4cc(F)ccc4[nH]3)cc2)c1)Nc1ccc(F)c(F)c1F`: 98%.
Same read-out and setting: next, `CSc1ccc(CN2CCC(NC(=O)c3ccc(-c4cccc(Cl)c4)s3)CC2)cc1.O=C(O)C(F)(F)F`: 19%.
In the case of `O=c1cc(NCCC(CNCCc2ccccc2)NCc2cc(Br)cc(Br)c2)[nH]c2ccccc12` (stereo not given), the Inhibition was determined as 47%.

The record behind these values is ChEMBL document CHEMBL1157539, “Thousands of chemical starting points for antimalarial lead identification” (Nature, 2010).
